As a reminder, the inhibition is the relative decrease from the control value, in per cent. As a reminder, the viability is a per cent measure of how many cells are alive, often set against a control.

The structures appear in SMILES notation. Several values for one entry are separate records, joined by “and”; a condition that tells them apart may be missing. Equal entries are not always repeated. Activity calls are given as the source filed them. Cut-off read from the data, not from the text of the source, unless noted: active = inhibition above about 80%; inactive = the rest.

Results on three compounds are retold here after PubChem BioAssay.

A short description of assay [1]: LFS_MB_1R medulloblastoma cell growth inhibition, synergistic combos for chromothripsis tumors, cisplatin or BGB combos (AID 1671452).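 Note: cells exposed for 96 hours before readout.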 The conditions noted are these: LFS_MB_1R medulloblastoma cells, stronger effect = higher value.
A short description of assay [2]: CRL2098 osteosarcoma cell growth inhibition, synergistic combos for chromothripsis tumors, BGB or cisplatin IC20 combos (AID 1671454).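 Note: cells exposed for 96 h before readout; 0% = vehicle DMSO and 100% = killing by high DMSO.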 The settings on record: CRL2098 osteosarcoma cells, drug combinations, stronger effect = higher value.
Assay [3] is described as follows: HD-MB03 medulloblastoma cell growth inhibition, synergistic combos for chromothripsis tumors, BGB or cisplatin IC20 combos (AID 1671455; in the data active = inhibition above about 83%;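 note: 0% = vehicle DMSO and 100% = high DMSO as cytotoxic control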). The conditions noted are these: HD-MB03 medulloblastoma cells, stronger effect = higher value.
The nature of assay [4]: UWB1.289 ovarian carcinoma cell growth inhibition, synergistic combos for chromothripsis tumors, BGB or cisplatin combos (AID 1671456).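 Note: cells exposed to compound for four days; 0% = vehicle DMSO and 100% = killing by high DMSO.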 The conditions noted are these: UWB1.289 ovarian carcinoma cells, stronger effect = higher value.
Assay [5] in a line: LFS_MB_2R medulloblastoma cell growth inhibition, synergistic combos for chromothripsis tumors, cisplatin combos (AID 1671457).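 Note: cells exposed to compound for four days before readout.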 The conditions noted are these: LFS_MB_2R medulloblastoma cells, stronger effect = higher value.
Assay [6] in a line: UWB1.289_BRCA1 ovarian cancer growth, cell-based, BGB or cisplatin combinations (AID 1671459). The settings on record: UWB1.289 BRCA1 ovarian carcinoma, drug combinations, stronger effect = higher value.
The nature of assay [7]: human astrocyte viability loss, single and combined drugs, cytotoxicity control for chromothriptic childhood tumor combination screen, cell-based, BGB or cisplatin IC20 combos (AID 1671460).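 Note: cells exposed to compounds for 96 hours before viability readout; 0% = vehicle and 100% = killing control.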 The conditions noted are these: Human astrocytes, drug combinations, stronger effect = higher value.
Assay [8] can be described thus: growth inhibition of CRL1545 osteosarcoma cells, cell-based, cisplatin and BGB IC20 combos (AID 1671464).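 Note: cells exposed to compound for 96 hours before readout; 0% = vehicle DMSO and 100% = high DMSO killing control.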 The settings on record: stronger effect = higher value.
Assay [9] in a line: kinase inhibitors against Plasmodium liver-stage infection, cell-based, known kinase inhibitor set, luminescence, hepatoma host viability (AID 624392; call rule not given here;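 note: infected cells incubated roughly two days before readout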). The conditions noted are these: Plasmodium liver stage in hepatoma cells, luciferase luminescence, concentration not given here; liver cell % of control: measured here: host liver cell viability; parasite % of control: stronger effect = lower value.

Assay [10] in a line: liver-stage malaria parasite growth inhibition, primary screen, cell-based, HepG2, luciferase luminescence, HepG2 viability (AID 624349; in the data active = parasite load remaining mostly below about 12%, no sharp cut-off; inactive = mostly above about 10%;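 note: 100% = mean of DMSO negative control wells on the same plate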). The conditions noted are these: P. berghei liver stage in HepG2, luciferase luminescence, concentration not given here; parasite load remaining: stronger effect = lower value; viability: measured here: HepG2 viability without parasites.
Where [11] appears, read: measured here: combination with BGB IC40, at 0.05 µM.
Setting [12] is: measured here: combination with cisplatin, at 0.5 µM.
Setting [13] is: measured here: combination with cisplatin, at 5 µM.
Where [14] appears, read: measured here: combination with BGB at IC20, at 0.5 µM.
[15] abbreviates: measured here: combination with cisplatin at IC20, at 0.5 µM.
[16] abbreviates: measured here: combo with BGB at IC20, at 0.5 µM.
[17] abbreviates: measured here: combo with cisplatin at IC20, at 0.5 µM.
Where [18] appears, read: measured here: inhibition with BGB combination, at 0.05 µM.
[19] abbreviates: measured here: inhibition with cisplatin combination, at 0.05 µM.
Where [20] appears, read: BGB combination, concentration series, at 5 µM.
The mark [21] stands for this setting: cisplatin combination, concentration series, at 5 µM.
Setting [22] is: measured here: combo with BGB IC20, at 0.5 µM.
Where [23] appears, read: measured here: combo with cisplatin IC20, at 0.5 µM.
Setting [24] is: measured here: with BGB IC20 combination, at 0.5 µM.
Where [25] appears, read: measured here: with cisplatin IC20 combination, at 0.5 µM.

For the compound `CCCCc1nc2cc(/C=C/C(=O)NO)ccc2n1CCN(CC)CC`, the inhibition was 31% (inactive) in [1] (at 0.5 µM); -30.9% in [1] (setting [11]); 45.7% in assay [1] (setting [12]); 97.5% in assay [1] (setting [13]); -2.27% (inactive) in assay [2] (at 0.5 µM); -16.1% in assay [2] (setting [14]). The inhibition was 1.66% in [2] (setting [15]); 93.3% (active) in [3] (at 0.5 µM); 95.7% in assay [3] (setting [16]); 99.3% in assay [3] (setting [17]); 46.9% (inactive) in assay [4] (at 0.5 µM); 11.6% in assay [4] (setting [18]). Further, the inhibition in [4] (setting [19]) is 0.198%; in [5] (at 0.5 µM), 26.1% (inactive); in [5] (setting [12]), 56.5%; in assay [5] (setting [13]), 98.1%; in assay [6] (setting [20]), 115%; in assay [6] (at 0.5 µM), 51.5% (inactive). The inhibition is 127% in [6] (setting [21]); 41.3% (inactive) in assay [7] (at 0.5 µM); 44.4% in [7] (setting [22]); 26% in [7] (setting [23]); 81.5% (active) in assay [8] (at 0.5 µM); 67.7% in [8] (setting [24]). In addition, the inhibition in assay [8] (setting [25]) is 88.2%; in assay [8] (single agent, at 0.05 µM) it was -14.8%; in [8] (single agent, at 5 µM) it was 93.1%.

As for `Cc1ccc(C(=O)Nc2cccc(C(F)(F)F)c2)cc1-c1ccc2nc(NCCN3CCOCC3)ncc2c1`, in [9], the liver cell % of control was 51.5% and 76.3% and 85.2%; the parasite % of control is 60.4% (inactive) and 252% (inactive) and 87.5% (inactive).

Take `Cc1ccc([N+](=O)[O-])cc1S(=O)(=O)N(C)/N=C/c1cnc2ccc(Br)cn12`: the parasite load remaining in assay [10] was 40.5% (inactive). In assay [10], this compound gave a viability of 60.2%. The inhibition is 82.3% (active) in assay [1] (at 0.5 µM); -47.5% in assay [1] (setting [11]); 77.8% in assay [1] (setting [12]); 97.4% in [1] (setting [13]); 89.7% (active) in [2] (at 0.5 µM); 91.5% in assay [2] (setting [14]). The inhibition was 95.8% in [2] (setting [15]); 84.2% (active) in [3] (at 0.5 µM); 85% in [3] (setting [16]); 81.5% in assay [3] (setting [17]); 63.4% (inactive) in [4] (at 0.5 µM); -17.5% in assay [4] (setting [18]). Besides, the inhibition was -14.7% in [4] (setting [19]); 63.9% (inactive) in [5] (at 0.5 µM); 63.1% in [5] (setting [12]); 90.7% in assay [5] (setting [13]); 89.2% in assay [6] (setting [20]); 73.9% (inactive) in assay [6] (at 0.5 µM). Also, the inhibition in assay [6] (setting [21]) was 92.4%; in assay [7] (at 0.5 µM), 83.2% (active); in assay [7] (setting [22]), 77.8%; in [7] (setting [23]), 81.3%; in assay [8] (at 0.5 µM) it was 96.9% (active); in assay [8] (setting [24]), 98.1%. Moreover, the inhibition in [8] (setting [25]) is 96.2%; in assay [8] (single agent, at 0.05 µM) it was -27.4%; in assay [8] (single agent, at 5 µM), 99.9%.
